The panel holds about 83,000 compounds, 20% with a hit somewhere; the sample as a whole holds those more often.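 A percent growth of 40 corresponds to 60% growth inhibition; 0 means no net growth; -100 means all cells died. Active threshold: below 10.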 Unmarked numbers belong to inactive results. Calls of active or inactive are those of the source.

One assay relates to SK-MEL-2 melanoma. As to the kind of experiment: NCI-60 one-dose screen, 48 h (100 = growth as untreated, 0 = no growth, -100 = all killed). The note with it: 10 µM unless noted.
Consider `O=C(c1ccc(Cl)cc1)C1[C@H](c2ccccc2Cl)[C@@H](c2ccccc2)NC12C(=O)Nc1ccc(Br)cc12` (stereo not given in full), for which the growth is -89.9% (active).

With `O=C(CSc1nnc(-c2ccc(-c3nc4ccc(Cl)cc4[nH]3)cc2)o1)Nc1ccc(Cl)cc1`, the growth was 14.7%. Same read-out and setting: the value for `N#Cc1c(NC(=O)N2CCOCC2)n(-c2ccc(OC(F)(F)F)cc2)c2cc(F)ccc12` was 94%; that for `O=C(N/N=C/c1ccc(Cl)o1)c1[nH]c2ccc(Br)cc2c1-c1ccccc1` was 12.3%. Still for that read-out and setting: to `CC1=C(C(=O)OCc2ccccc2)C(c2cccc3ccccc23)n2c(nc3ccccc32)N1` (stereo not given) belongs 18%; to `CC1=NN(C2=NC(=O)C(CC(=O)Nc3ccccc3C(F)(F)F)S2)C(c2ccc(N(C)C)cc2)C1` (stereo not given), 65.2%; to `CN1C(=O)C2(C(C#N)=C(c3ccc(Cl)cc3)Nc3c2c(-c2ccccc2)nn3-c2ccccc2)c2ccccc21` (stereo not given), 89.8%.

As to `O=[N+]([O-])c1cccc(-c2nnc3c(/C=C/c4ccc(F)cc4)nc4ccccc4n23)c1`, the growth was 97.7%.

In the case of `COC(=O)c1cc(C(C)=O)n2c3ccccc3c3ccccc3c12`, the growth is 99.2%. The same measure, in the same setting: to `CCCCCCCOc1ccc(S(=O)(=O)Nc2ccc(C)c(F)c2C(=O)O)cc1` belongs 102%; to `COc1ccc2[nH]cc(-c3cc4nc(-c5cn(C)c6ncc(Br)cc56)cc(N)n4n3)c2c1`, -34.7% (active); to `COc1ccc2c(c1)N=c1c-2cc2c(O)[nH]c(=S)n2c1=O`, 41.9%. In the case of `CC(C)C[C@H](NC(=O)[C@@H]1CCCCCCCCCCC(=O)N[C@@H](CC(=O)N2CCC[C@@H]2C2CCCC2)C(=O)N1)B(O)O`, the growth is -70.6% (active). Turning to `O=C1NC(=S)/C(=C/c2cn(-c3ccccc3)nc2-c2ccccc2)S1`, the growth is -4.17% (active).

As for `CN(C)C(=O)c1cc(-c2ccc3ncnc(N4CCc5cc(F)c(Cl)cc54)c3c2)cnc1N`, the growth is -86% (active). On the same count and under the same terms, to `N#C/C(=C/c1ccc(Cl)cc1)c1nnc(NC(=O)c2ccc(-n3c(=O)[nH]c4ccccc4c3=O)cc2)s1` belongs 91.6%; to `COc1c(B(O)O)cc(F)cc1-c1nc2c(F)cc3[nH]ncc3c2c2c1CCCC2`, 46.8%. Still for that read-out and setting: the value for `O=C(CSc1nc2sc3c(c2c(=O)n1-c1ccc(Cl)cc1)CCCC3)NNC(=O)c1ccc(Br)cc1` was 99.1%; that for `CN(C)c1ccc(/C=C/c2n(Cc3ccc4ccccc4c3)c3ccccc3[n+]2Cc2ccc3ccccc3c2)cc1` was -70.8% (active). The same measure, in the same setting: the value for `COc1ccc2[nH]c(=O)cc(-n3ncc(C(=O)/C=C/c4cc(OC)c(OC)c(OC)c4)c3C)c2c1` was -28.3% (active); that for `COc1ccc(C(=O)C[n+]2cccc3c4ccccc4ccc32)cc1` was 56.3%; that for `CN1CCc2c(sc3ncnc(N/N=C/c4cccc(Cl)c4Cl)c23)C1` was 104%. `COc1ccc2[nH]c(O)c(N=Nc3nc(-c4ccccc4)cs3)c2c1`: the growth is 83.7%. Still for that read-out and setting: the value for `COc1ccc(N=Nc2c(N)nn3c(N)c(C#N)c(-c4ccc(F)cc4)nc23)cc1` was 110%; that for `C=CCSc1nnc(-c2ccc(-c3nc4ccccc4[nH]3)cc2)o1` was 95%; that for `Cc1oc(-c2ccccc2)nc1CN[C@@H]1C[C@@H]2C[C@H]([C@H]1C)C2(C)C` was 85.7%. For `COc1ccc(NC2=C(I)C(=O)C(C)=C(C)C2=O)cc1`, the growth is 56.9%.

The next assay relates to EKVX NSCLC. The description is as above. Conditions: 10 µM unless noted.
In the case of `O=C(Nc1nc2ccccc2s1)Nc1ccccc1Cl`, the growth was 64.5%.

With `Cc1ccc(C(=O)Nc2cc(-n3ccnc3C)cc(C(F)(F)F)c2)cc1C#Cc1cnc2cccnn12`, the growth is 3.81% (active). As to `O=C(c1ccc(O)cc1)C1[C@H](c2ccc(Cl)cc2)[C@@H](c2ccccc2)NC12C(=O)Nc1ccccc12` (stereo not given in full), the growth was 8.32% (active). The same measure, in the same setting: the value for `COc1ccc(-c2nc3ccc(-c4nnc(SCC(=O)Nc5ccc(/C(C)=N\O)cc5)o4)cc3[nH]2)cc1` was 95.3%; that for `C[C@H]1[C@@H](CC(=O)N[C@@H](Cc2coc3ccccc23)B(O)O)O[C@@H]2OC3(C)CC[C@H]4[C@H](C)CC[C@@H]1[C@@]24O3` was 28.2%; that for `Cc1cc(C(NC(=O)C2CC3(CC(Nc4cccc5c4C(=O)N(C4CCC(=O)NC4=O)C5=O)C3)C2)c2ccc3c(c2)OC(F)(F)O3)c(O)c2ncccc12` (stereo not given) was 6.4% (active).

Regarding `NC(=O)c1ccc(-c2ccc3ncnc(N4CCc5cc(F)c(Cl)cc54)c3c2)cn1`, the growth is 19.5%.

With `CCN1C(=O)N(CC)C2NNC(Sc3c(C(=O)O)c4ccccc4n(CCC(C)C)c3=O)=NC21` (stereo not given), the growth is 20.8%. Consider `COc1ccc2[nH]c(O)c(N=Nc3nc(-c4ccc(Cl)cc4)cs3)c2c1`, for which the growth was -3.25% (active).

With `CC[C@]12C=CCN3CC[C@@]4(c5ccc(OC)cc5N(C)[C@H]4[C@@](O)(C(=O)OC)[C@@H]1OC(=O)CCCC[P+](c1ccc(F)cc1)(c1ccc(F)cc1)c1ccc(F)cc1)[C@@H]32`, the growth is 53%. Still for that read-out and setting: the value for `COc1cccc(/C=C/c2nc3ccccc3c(=O)n2CC(=O)Nc2ccccc2)c1` was 85.1%; that for `O=C(c1ccc(Cl)cc1)C1[C@H](c2ccccc2Cl)[C@@H](c2ccccc2)NC12C(=O)Nc1ccc(Br)cc12` (stereo not given in full) was -42.2% (active); that for `O=C(CSc1nnc(-c2ccc(-c3nc4ccc(Cl)cc4[nH]3)cc2)o1)Nc1ccc(Cl)cc1` was 48.4%. On to `N#Cc1c(NC(=O)N2CCOCC2)n(-c2ccc(OC(F)(F)F)cc2)c2cc(F)ccc12`, for which the growth was 90.1%. Consider `O=C(N/N=C/c1ccc(Cl)o1)c1[nH]c2ccc(Br)cc2c1-c1ccccc1`, for which the growth is 12%. The same measure, in the same setting: to `CC1=C(C(=O)OCc2ccccc2)C(c2cccc3ccccc23)n2c(nc3ccccc32)N1` (stereo not given) belongs 41.9%; to `CC1=NN(C2=NC(=O)C(CC(=O)Nc3ccccc3C(F)(F)F)S2)C(c2ccc(N(C)C)cc2)C1` (stereo not given), 48.5%. On the same count and under the same terms, to `CN1C(=O)C2(C(C#N)=C(c3ccc(Cl)cc3)Nc3c2c(-c2ccccc2)nn3-c2ccccc2)c2ccccc21` (stereo not given) belongs 80.7%. Still for that read-out and setting: to `O=[N+]([O-])c1cccc(-c2nnc3c(/C=C/c4ccc(F)cc4)nc4ccccc4n23)c1` belongs 96.2%; to `COC(=O)c1cc(C(C)=O)n2c3ccccc3c3ccccc3c12`, 69.5%; to `CCCCCCCOc1ccc(S(=O)(=O)Nc2ccc(C)c(F)c2C(=O)O)cc1`, 95.4%. Regarding `COc1ccc2[nH]cc(-c3cc4nc(-c5cn(C)c6ncc(Br)cc56)cc(N)n4n3)c2c1`, the growth is -82.7% (active). Same read-out and setting: the value for `COc1ccc2c(c1)N=c1c-2cc2c(O)[nH]c(=S)n2c1=O` was 48.7%.

With `CC(C)C[C@H](NC(=O)[C@@H]1CCCCCCCCCCC(=O)N[C@@H](CC(=O)N2CCC[C@@H]2C2CCCC2)C(=O)N1)B(O)O`, the growth was -39.2% (active). Still for that read-out and setting: to `O=C1NC(=S)/C(=C/c2cn(-c3ccccc3)nc2-c2ccccc2)S1` belongs 2.24% (active). With `CN(C)C(=O)c1cc(-c2ccc3ncnc(N4CCc5cc(F)c(Cl)cc54)c3c2)cnc1N`, the growth was -84.3% (active). On the same count and under the same terms, to `N#C/C(=C/c1ccc(Cl)cc1)c1nnc(NC(=O)c2ccc(-n3c(=O)[nH]c4ccccc4c3=O)cc2)s1` belongs 86%; to `COc1c(B(O)O)cc(F)cc1-c1nc2c(F)cc3[nH]ncc3c2c2c1CCCC2`, 13.5%. The same measure, in the same setting: the value for `O=C(CSc1nc2sc3c(c2c(=O)n1-c1ccc(Cl)cc1)CCCC3)NNC(=O)c1ccc(Br)cc1` was 60.9%. The same measure, in the same setting: the value for `CN(C)c1ccc(/C=C/c2n(Cc3ccc4ccccc4c3)c3ccccc3[n+]2Cc2ccc3ccccc3c2)cc1` was -95.8% (active); that for `COc1ccc2[nH]c(=O)cc(-n3ncc(C(=O)/C=C/c4cc(OC)c(OC)c(OC)c4)c3C)c2c1` was 11%.

As for `COc1ccc(C(=O)C[n+]2cccc3c4ccccc4ccc32)cc1`, the growth is 43.2%.

Consider `CN1CCc2c(sc3ncnc(N/N=C/c4cccc(Cl)c4Cl)c23)C1`, for which the growth was 67.4%.

As for `COc1ccc2[nH]c(O)c(N=Nc3nc(-c4ccccc4)cs3)c2c1`, the growth is 14.4%.

As to `COc1ccc(N=Nc2c(N)nn3c(N)c(C#N)c(-c4ccc(F)cc4)nc23)cc1`, the growth was 72.6%.

With `C=CCSc1nnc(-c2ccc(-c3nc4ccccc4[nH]3)cc2)o1`, the growth was 71.5%. Regarding `Cc1oc(-c2ccccc2)nc1CN[C@@H]1C[C@@H]2C[C@H]([C@H]1C)C2(C)C`, the growth was 42.4%. The same measure, in the same setting: to `COc1ccc(NC2=C(I)C(=O)C(C)=C(C)C2=O)cc1` belongs 25%.

Values taken from PubChem BioAssay (NCI).
